Data as given in the supplement of paper PMC6279402.
± gives the standard deviation of the averaged measurements.

Tested on: A549
Assay: relative viability (normalised to negative control = 1, bortezomib = 0) (fraction); higher = less cytotoxic
Conditions: inflammatory serum-free RHB-A with cytokines + LPS, 5 d + 24 h CellTiter-Blue
[1] = compound 30 nM, GSK126 pretreatment: 5 uM GSK126
[2] = compound 30 nM, GSK126 pretreatment: none (vehicle)
[3] = compound 300 nM, GSK126 pretreatment: 5 uM GSK126
[4] = compound 300 nM, GSK126 pretreatment: none (vehicle)

Nc1ccn([C@@H]2O[C@H](CO)[C@@H](O)[C@@H]2O)c(=O)n1
relative viability [1]: 0.833 ± 0.016
relative viability [2]: 0.79 ± 0.088
relative viability [3]: 0.668 ± 0.094
relative viability [4]: 0.475 ± 0.1

S=P(N1CC1)(N1CC1)N1CC1 [Thiotepa]
relative viability [1]: 1.01 ± 0.054
relative viability [2]: 0.949 ± 0.017
relative viability [3]: 0.919 ± 0.064
relative viability [4]: 0.935 ± 0.032

CN(C)c1nc(N(C)C)nc(N(C)C)n1 [Altretamine]
relative viability [1]: 0.861 ± 0.011
relative viability [2]: 0.87 ± 0.045
relative viability [3]: 0.931 ± 0.02
relative viability [4]: 0.887 ± 0.095

Cn1c(=O)c(F)c(Nc2ccc(I)cc2F)c2c(=O)n(C[C@@H](O)CO)cnc21
relative viability [1]: 0.156 ± 0.017
relative viability [2]: 0.1847 ± 0.0015
relative viability [3]: 0.0544 ± 0.0097
relative viability [4]: 0.0397 ± 0.0058

Oc1cccc(-c2nc(N3CCOCC3)c3oc4ncccc4c3n2)c1
relative viability [1]: 0.743 ± 0.082
relative viability [2]: 0.805 ± 0.11
relative viability [3]: 0.113 ± 0.011
relative viability [4]: 0.127 ± 0.025

Cn1cc(-c2ccc3nnc(Sc4ccc5ncccc5c4)n3n2)cn1
relative viability [1]: 0.807 ± 0.056
relative viability [2]: 0.846 ± 0.079
relative viability [3]: 0.859 ± 0.033
relative viability [4]: 0.903 ± 0.02

Nc1ncnc2c1c(-c1cccc(OCc3ccccc3)c1)cn2C1CC(CN2CCCC2)C1 (configuration not stated)
relative viability [1]: 0.733 ± 0.037
relative viability [2]: 0.748 ± 0.028
relative viability [3]: 0.287 ± 0.021
relative viability [4]: 0.333 ± 0.059

COc1cc(Nc2ncc3c(n2)-c2ccc(Cl)cc2C(c2c(F)cccc2OC)=NC3)ccc1C(=O)O
relative viability [1]: 0.804 ± 0.087
relative viability [2]: 0.821 ± 0.044
relative viability [3]: 0.523 ± 0.11
relative viability [4]: 0.381 ± 0.048

O=P(O)(O)C(O)(Cn1ccnc1)P(=O)(O)O [Zoledronic acid; Zolendronic acid]
relative viability [1]: 0.936 ± 0.023
relative viability [2]: 0.924 ± 0.15
relative viability [3]: 1.09 ± 0.12
relative viability [4]: 1.08 ± 0.051

CNC(=O)CN1CCC(Oc2cc3c(Nc4cccc(Cl)c4F)ncnc3cc2OC)CC1
relative viability [1]: 0.536 ± 0.14
relative viability [2]: 0.525 ± 0.058
relative viability [3]: 0.346 ± 0.075
relative viability [4]: 0.375 ± 0.024

C[C@]12CC[C@H](O)CC1=CC[C@@H]1[C@@H]2CC[C@]2(C)C(c3cccnc3)=CC[C@@H]12 [Abiraterone]
relative viability [1]: 0.893 ± 0.12
relative viability [2]: 0.869 ± 0.13
relative viability [3]: 0.937 ± 0.15
relative viability [4]: 1.03 ± 0.098

CC(=O)Nc1nc(C)c(-c2ccc(Cl)c(S(=O)(=O)NCCO)c2)s1
relative viability [1]: 0.61 ± 0.047
relative viability [2]: 0.678 ± 0.015
relative viability [3]: 0.487 ± 0.16
relative viability [4]: 0.712 ± 0.052

COc1cc2nccc(Oc3ccc(NC(=O)C4(C(=O)Nc5ccc(F)cc5)CC4)cc3)c2cc1OC [XL184; Cabozantinib]
relative viability [1]: 0.903 ± 0.061
relative viability [2]: 0.875 ± 0.12
relative viability [3]: 0.986 ± 0.043
relative viability [4]: 0.974 ± 0.014

CC1=C(/C=C/C(C)=C/C=C/C(C)=C/C(=O)O)C(C)(C)CCC1 [Retinoic acid; Tretinoin; 13-cis-retinoic acid]
relative viability [1]: 1.04 ± 0.088
relative viability [2]: 0.922 ± 0.043
relative viability [3]: 1.34 ± 0.05
relative viability [4]: 1.14 ± 0.064

Cc1ccc(-n2nc(C(C)(C)C)cc2NC(=O)Nc2ccc(OCCN3CCOCC3)c3ccccc23)cc1
relative viability [1]: 1.13 ± 0.13
relative viability [2]: 0.937 ± 0.18
relative viability [3]: 1.32 ± 0.064
relative viability [4]: 1.13 ± 0.23

OCCn1cc(-c2cnc3nnn(Cc4ccc5ncccc5c4)c3n2)cn1
relative viability [1]: 0.969 ± 0.045
relative viability [2]: 0.9847 ± 0.0075
relative viability [3]: 0.972 ± 0.058
relative viability [4]: 0.9557 ± 0.0093

CC1(C)CNc2cc(NC(=O)c3cccnc3NCc3ccncc3)ccc21 [Motesanib Diphosphate]
relative viability [1]: 0.917 ± 0.035
relative viability [2]: 0.864 ± 0.062
relative viability [3]: 0.937 ± 0.14
relative viability [4]: 0.918 ± 0.06

Cc1nc(N)sc1-c1ccnc(Nc2ccc(N3CCOCC3)cc2)n1
relative viability [1]: 0.898 ± 0.061
relative viability [2]: 0.913 ± 0.011
relative viability [3]: 0.797 ± 0.1
relative viability [4]: 0.72 ± 0.083

COc1nc(N)nc2c1ncn2[C@@H]1O[C@H](CO)[C@@H](O)[C@@H]1O [Nelarabine]
relative viability [1]: 0.838 ± 0.12
relative viability [2]: 0.875 ± 0.13
relative viability [3]: 0.96 ± 0.16
relative viability [4]: 0.956 ± 0.14

C[C@@H](CN1CC(=O)NC(=O)C1)N1CC(=O)NC(=O)C1 [Dexrazoxone; Dexrazoxane]
relative viability [1]: 0.828 ± 0.054
relative viability [2]: 0.832 ± 0.093
relative viability [3]: 0.859 ± 0.048
relative viability [4]: 0.908 ± 0.13

NC(=O)Nc1cc(-c2cccc(F)c2)sc1C(=O)N[C@H]1CCCNC1
relative viability [1]: 0.407 ± 0.061
relative viability [2]: 0.389 ± 0.034
relative viability [3]: 0.253 ± 0.082
relative viability [4]: 0.194 ± 0.021

CC[C@@H]1C(=O)N(C)c2cnc(Nc3ccc(C(=O)NC4CCC(N5CCN(CC6CC6)CC5)CC4)cc3OC)nc2N1C(C)C (some centres not stated) [BI6727 (Volasertib)]
relative viability [1]: 0.404 ± 0.1
relative viability [2]: 0.38 ± 0.095
relative viability [3]: 0.227 ± 0.042
relative viability [4]: 0.249 ± 0.097

COc1cc2/c(=N/c3ccc(Br)cc3F)nc[nH]c2cc1OCC1CCN(C)CC1 [Vandetanib]
relative viability [1]: 0.923 ± 0.1
relative viability [2]: 0.924 ± 0.083
relative viability [3]: 0.742 ± 0.12
relative viability [4]: 0.705 ± 0.044

CC(C)(C)c1cnc(CSc2cnc(NC(=O)C3CCNCC3)s2)o1
relative viability [1]: 0.859 ± 0.1
relative viability [2]: 0.811 ± 0.056
relative viability [3]: -0.00432 ± 0.0019
relative viability [4]: -0.0017 ± 0.0016

CCC[C@H](NC(=O)/C(C#N)=C/c1cccc(Br)n1)c1ccccc1
relative viability [1]: 0.926 ± 0.078
relative viability [2]: 0.929 ± 0.044
relative viability [3]: 0.973 ± 0.14
relative viability [4]: 1.04 ± 0.065

N#C/C(=C/c1ccc(O)c(O)c1)C(=O)NCc1ccccc1 [AG-490; Tyrphostin AG 490]
relative viability [1]: 0.914 ± 0.15
relative viability [2]: 0.861 ± 0.1
relative viability [3]: 0.879 ± 0.15
relative viability [4]: 0.873 ± 0.11

COc1cc2c(Nc3ccc(NC(=O)c4ccccc4)cc3)ncnc2cc1OCCCN1CCOCC1
relative viability [1]: 1.04 ± 0.053
relative viability [2]: 0.992 ± 0.1
relative viability [3]: 0.963 ± 0.07
relative viability [4]: 0.9853 ± 0.0095

O=C1c2ccccc2-c2n[nH]c3cccc1c23
relative viability [1]: 0.785 ± 0.1
relative viability [2]: 0.796 ± 0.078
relative viability [3]: 0.801 ± 0.075
relative viability [4]: 0.894 ± 0.15
